# PubChem BioAssay
# Several values for one entry are separate records, joined by “and”; a condition that tells them apart may be missing. Equal values may be shown once. Activity calls are given as the source filed them.
# Experiments:
# [1] = molecular target: Albumin (Bos taurus) (UniProt P02769); assay: compounds binding labelled BSA control protein – biochemical, small-molecule microarray, Alexa647 label, 635/667 nm fluorescence, artefact control for SMM control protein annotation, profiling panel (AID 1118); conditions: BSA-A647 binding, fluorescence 635 nm, higher = more signal;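 further: score merges 667 nm emission intensity and signal-to-noise per printed compound spot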
# [2] = probe aXIP binding to arrayed compounds – biochemical, NeuroSMM set, 635/667 nm fluorescence, primary screen (AID 1119); conditions: small-molecule microarray, higher = more signal, called active from +8 up or from −8 down;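 further: probe is the protein aXip251-270 applied at 1 µg/mL to compound-printed slides; binding of probe to printed compounds measured as 667 nm fluorescence plus signal to noise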
# [3] = probe aNOTCH3 binding on compound microarray – biochemical, small-molecule microarray, 635/667 nm fluorescence, primary screen (AID 1120); conditions: higher = more signal;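 further: probe is a biotin-tagged antibody raised against NOTCH3 rather than NOTCH3 protein; score merges spot fluorescence near 667 nm with spot signal to noise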
# [4] = probe aNOTCH2 binding on compound microarray – biochemical, small-molecule microarray, 635/667 nm fluorescence, primary screen (AID 1121); conditions: higher = more signal;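 further: score merges feature fluorescence read at 667 nm with its signal to noise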
# [5] = molecular target: Carbonic anhydrase 2 (Homo sapiens) (UniProt P00918); assay: compounds binding carbonic anhydrase 2 – biochemical, small-molecule microarray, Alexa647-labelled CAII, profiling panel (AID 1122); conditions: CAII-A647 binding fluorescence, higher = more signal
# [6] = COS7 lysate on small-molecule microarray, probe aHis, 635 nm (AID 1123); conditions: COS7 cell lysate, fluorescence, higher = more signal;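 further: z-score combines 667nm fluorescence intensity with signal-to-noise per printed compound spot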
# [7] = probe aLAP1 signal on lysate-treated microarray – cell lysate, small-molecule microarray, COS7 lysate, primary screen (AID 1124); conditions: probe aLAP1, fluorescence, higher = more signal;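 further: lysate comes from COS7 cells expressing LAP1 and is applied at 0.3 µg/mL; score merges spot fluorescence near 667 nm with signal-to-noise over triplicate slides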
# [8] = test system: Sam68 (KHDRBS1); assay: compounds binding KHDRBS1 protein – biochemical, small-molecule microarray, 635 nm fluorescence, primary screen (AID 1125); conditions: higher = more signal;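 further: score merges 667 nm channel intensity with signal to noise over triplicate slides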
# [9] = test system: Chordin-like protein 2 (CHRDL2); assay: compounds binding chordin-like 2 – biochemical, small-molecule microarray, 635 nm fluorescence, primary screen (AID 1126); conditions: fluorescence 635 nm, higher = more signal;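 further: printed compound slides probed with Chrdl2 protein at 4 µg/mL for 1 h at 4 C; score merges 667 nm emission intensity with signal to noise over three replicate slides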
# [10] = molecular target: Concanavalin-A (Canavalia ensiformis) (UniProt P02866); assay: compounds binding concanavalin A lectin – biochemical, small-molecule microarray, Alexa647 label, 635 nm, artefact control for SMM control protein annotation, primary screen (AID 1127); conditions: ConA-A647 binding fluorescence, higher = more signal;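 further: z combines 667 nm emission intensity with signal-to-noise across three replicate slides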
# [11] = compounds binding Alexa647 anti-His antibody – biochemical, small-molecule microarray, 635 nm fluorescence, artefact control for SMM control protein annotation, primary screen (AID 1128); conditions: higher = more signal;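 further: score merges feature fluorescence with signal-to-noise for each printed compound spot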
# [12] = test system: Human papillomavirus type 1a E7 protein (residues 1-88); assay: HPV1a E7 small-molecule binders, primary screen, biochemical, small-molecule microarray, residues 1-88, 635 nm (AID 1129); conditions: small-molecule microarray binding, fluorescence 635 nm; higher = more signal
# [13] = molecular target: Focal adhesion kinase 1 (Homo sapiens) (UniProt Q05397); assay: PTK2 protein binding on printed compound slides – biochemical, small-molecule microarray, 635/667 nm fluorescence, BSA, DTT, primary screen (AID 1130); conditions: 635 nm fluorescence, higher = more signal;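 further: composite of spot emission at 667 nm and signal to noise over triplicate slides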
# [14] = test system: Fibrinogen (Alexa647-labelled); assay: Alexa647-fibrinogen binding to printed small molecules – biochemical, small-molecule microarray, 635/667 nm fluorescence, artefact control for SMM control-protein annotation, profiling panel (AID 1131); conditions: fibrinogen-A647 binding fluorescence, higher = more signal;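 further: z-score merges 667 nm fluorescence with per-spot signal-to-noise over triplicate slides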
# [15] = molecular target: Follistatin (Homo sapiens) (UniProt P19883); assay: FST protein binding to printed compounds – biochemical, small-molecule microarray, 635/667 nm fluorescence, primary screen (AID 1132); conditions: 635 nm fluorescence, higher = more signal
# [16] = molecular target: Fibroblast growth factor 2 (Homo sapiens) (UniProt P09038); assay: basic fibroblast growth factor binding to printed compounds – biochemical, small-molecule microarray, 635/667 nm fluorescence, primary screen (AID 1133); conditions: FGF2, fluorescence 635/667, higher = more signal
# [17] = JC-1 mitochondrial potential readout, lung cancer cells – cell-based, A549, JC-1 fluorescence, basal, 24 h, 100 nL, profiling panel (AID 1138); conditions: higher = more signal;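 further: A549 lung adenocarcinoma cells under basal conditions with no added stimulus; test concentration not given here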
# [18] = test system: Lefty1; assay: Lefty1 protein binding to printed compounds – biochemical, small-molecule microarray, 635/667 nm fluorescence, primary screen (AID 1139); conditions: fluorescence 635/667, higher = more signal
# [19] = test system: wheat germ agglutinin (Triticum aestivum), Alexa647-labelled; assay: Alexa647-WGA lectin binding to printed small molecules – biochemical, small-molecule microarray, 635/667 nm fluorescence, artefact control for SMM control-protein annotation, profiling panel (AID 1140); conditions: WGA-A647 binding, 635 nm fluorescence, higher = more signal;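 further: score merges 667 nm feature emission with signal to noise over triplicate slides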
# [20] = molecular target: Luciferin 4-monooxygenase (Photinus pyralis) (UniProt P08659); assay: inhibition of purified Photinus pyralis luciferase – biochemical, luminescence, purified enzyme, 2006 set, primary screen (AID 1141); conditions: purified firefly luciferase, SteadyGlo luminescence, 30 min; higher = more signal, called active from +8 up or from −8 down;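 further: cell-free assay with purified firefly luciferase at 100 ng per well in PBS; test concentration not given here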
# Luciferin 4-monooxygenase (Photinus pyralis), sequence (P08659 whole entry, looked up): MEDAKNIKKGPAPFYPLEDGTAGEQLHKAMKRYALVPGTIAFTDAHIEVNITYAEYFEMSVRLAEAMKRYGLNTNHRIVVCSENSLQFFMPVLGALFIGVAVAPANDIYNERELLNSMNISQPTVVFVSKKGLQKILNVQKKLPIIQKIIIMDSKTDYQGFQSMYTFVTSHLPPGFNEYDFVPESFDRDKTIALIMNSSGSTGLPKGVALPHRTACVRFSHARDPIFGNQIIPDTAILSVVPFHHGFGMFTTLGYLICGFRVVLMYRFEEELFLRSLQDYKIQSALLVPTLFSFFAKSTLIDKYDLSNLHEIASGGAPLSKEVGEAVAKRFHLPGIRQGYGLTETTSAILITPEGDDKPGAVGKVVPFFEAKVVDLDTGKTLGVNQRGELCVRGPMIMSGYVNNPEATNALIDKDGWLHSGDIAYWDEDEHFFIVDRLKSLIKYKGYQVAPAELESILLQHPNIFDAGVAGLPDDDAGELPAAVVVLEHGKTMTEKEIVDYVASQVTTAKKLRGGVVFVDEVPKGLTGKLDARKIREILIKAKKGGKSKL
# Focal adhesion kinase 1 (Homo sapiens), sequence (Q05397 whole entry, looked up): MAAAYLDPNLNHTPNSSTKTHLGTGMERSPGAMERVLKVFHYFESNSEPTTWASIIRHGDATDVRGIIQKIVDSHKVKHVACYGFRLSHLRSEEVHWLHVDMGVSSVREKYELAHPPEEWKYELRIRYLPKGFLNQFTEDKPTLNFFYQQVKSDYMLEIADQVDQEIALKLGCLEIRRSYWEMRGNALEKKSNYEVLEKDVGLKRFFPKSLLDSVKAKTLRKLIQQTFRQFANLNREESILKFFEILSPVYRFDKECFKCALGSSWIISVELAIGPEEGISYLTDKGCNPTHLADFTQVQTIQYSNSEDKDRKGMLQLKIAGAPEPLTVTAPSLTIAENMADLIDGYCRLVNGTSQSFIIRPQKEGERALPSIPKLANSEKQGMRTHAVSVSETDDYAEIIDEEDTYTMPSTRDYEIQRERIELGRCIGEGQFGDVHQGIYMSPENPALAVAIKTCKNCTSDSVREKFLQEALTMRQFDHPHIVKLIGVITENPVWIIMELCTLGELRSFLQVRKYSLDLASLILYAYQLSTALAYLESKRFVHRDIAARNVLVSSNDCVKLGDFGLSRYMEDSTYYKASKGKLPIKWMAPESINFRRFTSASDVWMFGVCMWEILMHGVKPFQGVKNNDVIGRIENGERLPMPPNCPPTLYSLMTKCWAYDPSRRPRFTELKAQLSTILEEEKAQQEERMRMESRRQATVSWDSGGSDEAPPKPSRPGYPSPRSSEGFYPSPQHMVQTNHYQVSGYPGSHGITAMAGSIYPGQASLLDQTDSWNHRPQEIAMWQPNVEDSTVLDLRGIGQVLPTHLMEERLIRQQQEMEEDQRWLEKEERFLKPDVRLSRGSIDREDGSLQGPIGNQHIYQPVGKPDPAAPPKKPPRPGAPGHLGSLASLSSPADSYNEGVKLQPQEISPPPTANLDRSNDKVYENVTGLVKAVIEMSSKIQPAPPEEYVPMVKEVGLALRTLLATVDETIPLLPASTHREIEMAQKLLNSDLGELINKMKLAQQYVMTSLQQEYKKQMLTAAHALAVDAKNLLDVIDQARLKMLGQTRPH
# Concanavalin-A (Canavalia ensiformis), sequence (P02866 whole entry, looked up): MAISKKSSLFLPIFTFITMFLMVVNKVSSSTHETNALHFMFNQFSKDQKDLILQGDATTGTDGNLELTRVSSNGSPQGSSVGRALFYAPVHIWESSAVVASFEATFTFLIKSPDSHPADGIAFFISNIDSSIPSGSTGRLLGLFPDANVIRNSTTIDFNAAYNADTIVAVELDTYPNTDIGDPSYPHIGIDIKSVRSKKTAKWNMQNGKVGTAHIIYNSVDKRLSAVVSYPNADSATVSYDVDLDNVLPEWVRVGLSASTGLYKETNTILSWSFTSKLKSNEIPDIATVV
# Fibroblast growth factor 2 (Homo sapiens), sequence (P09038 whole entry, looked up): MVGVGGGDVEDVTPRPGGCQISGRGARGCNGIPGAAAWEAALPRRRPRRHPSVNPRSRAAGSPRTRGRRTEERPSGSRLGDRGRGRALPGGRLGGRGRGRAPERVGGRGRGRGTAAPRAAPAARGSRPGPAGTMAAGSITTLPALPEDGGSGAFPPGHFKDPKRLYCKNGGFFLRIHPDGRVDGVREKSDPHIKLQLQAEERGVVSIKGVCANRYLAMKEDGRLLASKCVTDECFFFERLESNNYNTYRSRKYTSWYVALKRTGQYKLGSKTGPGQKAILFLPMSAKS
# Albumin (Bos taurus), sequence (P02769 whole entry, looked up): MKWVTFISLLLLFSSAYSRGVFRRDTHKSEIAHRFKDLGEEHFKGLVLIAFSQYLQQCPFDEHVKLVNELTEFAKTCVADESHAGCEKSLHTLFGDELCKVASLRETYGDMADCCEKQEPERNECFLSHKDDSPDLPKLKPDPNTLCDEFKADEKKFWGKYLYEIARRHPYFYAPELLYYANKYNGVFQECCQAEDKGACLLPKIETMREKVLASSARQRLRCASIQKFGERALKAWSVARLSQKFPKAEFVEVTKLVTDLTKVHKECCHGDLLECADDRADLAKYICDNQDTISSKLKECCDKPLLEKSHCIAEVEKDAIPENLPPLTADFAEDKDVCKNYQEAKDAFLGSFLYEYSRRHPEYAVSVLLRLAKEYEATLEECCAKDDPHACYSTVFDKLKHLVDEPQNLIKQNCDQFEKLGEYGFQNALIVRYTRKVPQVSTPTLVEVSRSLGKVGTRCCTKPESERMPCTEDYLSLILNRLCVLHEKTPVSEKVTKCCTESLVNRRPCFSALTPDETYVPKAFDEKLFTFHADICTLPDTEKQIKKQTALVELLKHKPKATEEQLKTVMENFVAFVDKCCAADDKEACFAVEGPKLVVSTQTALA
# Follistatin (Homo sapiens), sequence (P19883 whole entry, looked up): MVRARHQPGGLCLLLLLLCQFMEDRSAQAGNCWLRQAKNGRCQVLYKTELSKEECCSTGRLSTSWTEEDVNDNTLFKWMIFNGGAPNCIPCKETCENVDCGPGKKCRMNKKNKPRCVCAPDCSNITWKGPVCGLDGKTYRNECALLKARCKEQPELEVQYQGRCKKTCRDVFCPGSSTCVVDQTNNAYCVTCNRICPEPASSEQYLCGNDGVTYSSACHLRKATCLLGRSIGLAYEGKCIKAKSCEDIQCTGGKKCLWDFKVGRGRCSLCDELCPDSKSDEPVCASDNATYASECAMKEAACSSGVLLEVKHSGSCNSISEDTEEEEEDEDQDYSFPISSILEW
SMILES,composite z-score [1],composite Z-score [2],composite z-score [3],composite z-score [4],composite z-score [5],composite z-score [6],composite z-score [7],composite z-score [8],composite z-score [9],composite z-score [10],composite z-score [11],composite z-score [12],composite z-score [13],composite z-score [14],composite z-score [15],composite z-score [16],z-score [17],composite z-score [18],composite z-score [19],z-score [20]
Cc1ccc(S(=O)(=O)OC[C@@H]2CN3[C@@H](CC[C@@H](C)[C@@H]3c3ccc(Br)cc3)C(=O)O2)cc1,0.278 and 0.51,-0.19 (inactive) and 0.177 (inactive),0.062 and 0.0051,-0.124 and -0.0326,0.11 and 0.427,-0.0886 and 0.315,-0.162 and 0.565,0.418 and 0.99,0.251 and 0.327,0.446 and 0.54,0.882 and -0.0006,0.433 and 0.434,0.0343 and 0.0817,0.555 and 0.193,0.137 and 0.577,0.281 and 0.102,-0.346 and 0.285,0.229 and 0.512,0.382 and 0.37,0.39 (inactive) and 0.13 (inactive)
CCOC(=O)[C@H](Cc1ccccc1)NC(=O)CCC1CC(OC(=O)NCc2cccc3ccccc23)CC2(CCCC(COC(=O)NCCCN3CCCC3=O)O2)O1 (stereo not given in full),-0.395,-0.365 (inactive),0.0203,-0.101,0.165,1.14,-0.223,1.12,0.5,1.08,0.903,1.05,0.222,0.951,0.625,0.467,1.21,0.539,0.0826,0.782 (inactive)
C=CCN(C(=O)C(c1cccs1)N(C(=O)/C=C\C(=O)O)C(C)(C)CO)c1ccc(OC)cc1 (stereo not given),-0.427 and -0.637,-0.431 (inactive) and -0.215 (inactive),-0.298 and -0.219,-0.143 and -0.133,0.937 and 0.938,1.72 and 0.0237,0.92 and 1.17,-0.294 and -0.786,-1.74 and -0.727,-0.692 and -0.93,-1.01 and -0.0442,-0.392 and -0.41,-0.675 and 1.18,-0.809 and -1.04,-1.7 and -1.17,-0.855 and -0.862,1.11 and 1.74,-1.22 and -0.566,-0.747 and -0.0298,-2.86 (inactive) and -5.74 (inactive)
COC(=O)C1=C(C)N(Cc2ccccc2)[C@]23O[C@](C(=O)OC)(C(=O)N2[C@@H]1c1ccccc1)[C@H]1CCCC(=O)[C@H]13,-0.0265 and -0.0851,-0.138 (inactive) and -0.0964 (inactive),0.19 and -0.136,-0.0116 and -0.0649,0.311 and -0.0597,0.685 and -0.0027,0.26 and -0.0668,0.174 and 0.227,0.228 and 0.551,1 and 0.279,0.677 and 1.34,0.312 and 0.104,-0.035 and 0.215,0.753 and 0.377,0.372 and 0.544,0.349 and 0.456,0.455 and -0.75,0.784 and 0.694,0.528 and -0.124,-0.5 (inactive) and 0.264 (inactive)
C=CCN1C(=O)[C@]2(O[C@H](CCn3cc(CCO)nn3)[C@@H]([Si](C)(C)c3ccc(OC)cc3)[C@@H]2C)c2cc(N3C(=O)c4cccc5cccc3c45)ccc21,0.558 and 0.668,0.729 (inactive) and 0.573 (inactive),0.0522 and 0.0259,-0.106 and -0.162,0.227 and 0.417,1.88 and 0.772,0.163 and -0.46,1.2 and 0.787,0.431 and 0.191,1.08 and 1.06,0.783 and 1.59,1.14 and 1.08,0.216 and 0.369,0.57 and 0.583,0.687 and 0.0673,0.296 and 0.381,-1.09 and -0.743,0.794 and 0.721,0.532 and 0.53,-0.511 (inactive) and 0.185 (inactive)
C=C[C@H](OC)[C@@H](O)c1ccc(O)c(F)c1,0.0861 and -0.58,-0.244 (inactive) and 0.209 (inactive),-0.592 and -0.454,-0.239 and -0.225,0.274 and -0.771,-0.541 and -0.37,-0.474 and -0.637,-1.1 and -1.43,-2.38 and -1.91,-1.97 and -1.23,-0.876 and -0.764,-1.22 and -1.21,-0.918 and -0.807,-2.91 and -1.06,-1.25 and -1.48,-0.826 and -1.47,-0.547 and -0.0182,-2.23 and -1.28,-1.47 and 0.129,-0.173 (inactive) and -0.446 (inactive)
C[N+](C)(C)CCCCNC(=O)[C@@H]1C[C@@H]2C(=O)N[C@@H](CCCC[N+](C)(C)C)C(=O)N2[C@@H]1c1cccc(OCCO)c1,-0.916 and -0.121,0.104 (inactive) and 2 (inactive),0.197 and 0.129,-0.0066 and -0.0861,0.389 and 0.799,1.19 and 2.25,0.0458 and 1.65,1.31 and 0.767,1.56 and 1.47,1.13 and 0.657,2.73 and 2.55,0.905 and -0.426,-0.791 and -0.306,-0.355 and 0.553,1.54 and 1.48,1.94 and 1.9,0.725 and 1.07,1.73 and 1.55,0.284 and 0.68,-1.56 (inactive) and -1.48 (inactive)
CCN1C(=O)[C@H]2[C@H]3[C@H](O)[C@H](O)CC(=NNC(=O)OCc4ccc(OC)cc4)[C@H]3CC[C@H]2C1=O,0.878,-0.388 (inactive),0.0979,-0.0903,-0.121,0.0203,0.5,-0.0112,0.737,0.364,0.0442,0.0241,0.0983,0.171,-0.699,-0.623,0.647,0.107,0.77,-0.716 (inactive)
CCC[C@@H]1C[C@@]1(CCC)[C@@H](NC(=O)c1ccc(-c2ccccc2)cc1)c1cccc(Cl)c1,-0.0449 and 0.93,-0.281 (inactive) and -0.599 (inactive),1.31 and -0.0569,0.723 and 0.0809,0.305 and 0.812,2.51 and 1.41,0.421 and -0.244,-0.546 and 0.593,0.844 and -0.561,-1.47 and 0.217,-0.844 and 1.8,-0.817 and 0.53,0.589 and 0.541,-0.427 and 0.367,-0.0957 and 0.115,-0.817 and -0.244,0.122 and 1.45,-0.16 and -0.268,-0.463 and 0.469,1.01 (inactive) and 1.76 (inactive)
CCOC(=O)[C@@H]1CC2O[C@]23C[C@@H]1C(=O)N1CCC[C@@H]1[C@H]3O[Si](C)(C)C(C)(C)C (stereo not given in full),-0.8 and -0.548,0.223 (inactive) and 0.413 (inactive),-0.11 and -0.128,-0.2 and -0.0949,-0.396 and 0.106,-0.645 and 0.205,-0.452 and 0.103,-1.37 and -0.191,0.1 and -0.201,-1.82 and -0.262,-0.423 and -0.146,-0.853 and 0.0436,0.623 and 0.0915,-0.607 and -0.0382,-0.568 and 0.342,0.0471 and 1.14,-0.944 and -0.261,-0.0485 and 0.69,-0.616 and -0.276,0.316 (inactive) and 0.32 (inactive)
